Where “and” joins values, the source holds several entries; their conditions need not be identical. Equal entries are not always repeated. This is part of a sample that, as a whole, favours compounds with a hit. Of some 83,000 tested, about 20% had one in any assay.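 Results are percent growth after 48 hours of single-concentration exposure. 100 means growth as in untreated cells, lower positive values show inhibition; negative values down to -100 show cell death.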 Calls of active or inactive are those of the source. The calls were made as follows: active = growth percent below 10; inactive = the rest.

The subject of the experiment is HL-60(TB) leukemia. Description: NCI-60 one-dose screen, 48 h (100 = growth as untreated, 0 = no growth, -100 = all killed). The following applies: 10 µM unless noted.
As for `Cc1c(C(=O)NCc2ccccc2)[n+](=O)c2cc(F)ccc2n1[O-]`, the growth is 189% (inactive).

Take `Cc1ccc2nc(C)c(-c3nnc(SCc4ccc(C#N)cc4)o3)n2c1`: the growth was 111% (inactive).

In the case of `COC(=O)Nc1nc2ccc(Sc3ccccc3)cc2[nH]1`, the growth was -5.94% (active).

In the case of `COc1ccccc1CNCCCN1C(=O)c2ccc3c4c(ccc(c24)C1=O)C(=O)N(CCCNCCCCNCCCCN)C3=O`, the growth is -37.8% (active).

Turning to `O=C1Nc2ccccc2[C@]12CC(c1ccccc1)=NN2`, the growth was -15.8% (active).

For the molecule `O=C(NCCc1ccccc1)C1CCC(=O)N1Cc1ccc(Br)cc1` (stereo not given), the growth is 89% (inactive).

With `O=C(Nc1ccc(Cl)c(Cl)c1)Nc1ccc(Cl)c(Cl)c1`, the growth is -56.8% (active) and 13% (inactive).

With `Cc1cc(C)n2nc(SCC(=O)Nc3sc4c(c3C(N)=O)CCC4)nc2n1`, the growth is 117% (inactive).

As for `COc1ccc(-c2cnc(N)nc2-c2ccc(OC)cc2O)cc1`, the growth is 79% (inactive).

In the case of `Brc1c2c(c(Br)c3ccccc13)CCCC2`, the growth is 91.4% (inactive).

For the molecule `O=C(CN1CCOCC1)Nc1nc(-c2cc3ccccc3oc2=O)cs1`, the growth was 102% (inactive).

With `CCCCCCCCCCCCCCCc1cc(O)ccc1N`, the growth is -45.5% (active) and -6.54% (active).

Take `N#Cc1cnc(NCCc2ccncc2)nc1-n1cnc2ccccc21`: the growth is 37.7% (inactive).

In the case of `CNc1nnc2n(-c3ccccc3)c(=O)c3cnn(-c4ccccc4)c3n12`, the growth was 70.5% (inactive).

For the molecule `COc1ccc(-c2cc(-c3ccc(Cl)cc3)c(C#N)c(=O)n2CCCCC(=O)Nc2ccccc2N)cc1`, the growth was 3.34% (active).

Source of the values: PubChem BioAssay (NCI).
